# Assay outcomes: PubChem, The Scripps Research Institute Molecular Screening Center
# GSTO1 inh – inhibitors of recombinant GSTO1, primary screen, counter-screen for RBBP9 inhibitor project, biochemical, fluorescence polarization | Glutathione S-transferase omega-1 (Homo sapiens), P78417 | activity-based probe fluorescence polarization | inhibition, % at 5.96 µM | 1.1% of 300,000 active | AID 1974, 2009;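 active = inhibition above the campaign mean inhibition plus 3 SD, cut at about 35% in these data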;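 also: 0% = GSTO1-1 with DMSO and 100% = wells lacking GSTO1-1 enzyme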
# Target sequence (P78417 whole entry, looked up): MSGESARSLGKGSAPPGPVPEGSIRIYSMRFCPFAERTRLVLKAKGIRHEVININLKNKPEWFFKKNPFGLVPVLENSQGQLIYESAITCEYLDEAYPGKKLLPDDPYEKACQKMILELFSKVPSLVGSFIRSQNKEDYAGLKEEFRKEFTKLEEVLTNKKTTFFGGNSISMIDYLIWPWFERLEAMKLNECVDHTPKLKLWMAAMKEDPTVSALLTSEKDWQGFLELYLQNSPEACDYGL
# LYPLA2 counter – LYPLA2 inhibitors, primary screen, counter-screen for PME1 inhibitor project, biochemical, fluorescence polarization, FP-Rh probe ABPP. Acyl-protein thioesterase 2 (Homo sapiens), O95372. recombinant LYPLA2. inhibition, % at 5.9 µM. 0.38% of 320,000 active;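 active = inhibition above the screen-wide mean plus 3 SD, limit set per campaign, cut at about 26% in these data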;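 also: 0% = LYPLA2 with DMSO and 100% = wells lacking LYPLA2 enzyme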
# PME-1 inh – PME-1 inhibitors via competitive probe labeling, primary screen, biochemical, fluorescence polarization, FP-Rh probe, HTS. recombinant PME-1. inhibition, % at 5.9 µM. 0.53% of 320,000 active;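 active = inhibition above the campaign mean of all compounds plus 3 SD, cut at about 26% in these data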;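 also: competitive labeling of PME-1 active site by serine hydrolase directed probe; 0% = PME-1 with DMSO and 100% = wells lacking PME-1 enzyme; inhibitors block probe labeling so polarization falls and inhibition rises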
# PREPL inh – PREPL enzyme inhibitors, primary screen, biochemical, fluorescence polarization; Prolyl endopeptidase-like (Homo sapiens), Q4J6C6; recombinant PREPL, fluorescence polarization activity-based probe; inhibition, % at 5.96 µM; 0.68% of 320,000 active; AID 2751, 2010;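 also: 0% = enzyme with DMSO and 100% = wells lacking enzyme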
# LYPLA1 counter – LYPLA1 inhibitors, primary screen, counter-screen for PME1 inhibitor project, biochemical, fluorescence polarization, FP-Rh probe ABPP | Acyl-protein thioesterase 1 (Homo sapiens), O75608 | recombinant LYPLA1 | inhibition, % at 5.9 µM | 0.16% of 320,000 active | AID 2174, 2009;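 active = inhibition above the mean of all tested compounds plus 3 SD, set per campaign, cut at about 14% in these data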;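 also: inhibitors block serine hydrolase probe labeling of LYPLA1 so polarization falls; 0% = enzyme with DMSO and 100% = wells lacking LYPLA1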
# Target sequence (O75608 whole entry, looked up): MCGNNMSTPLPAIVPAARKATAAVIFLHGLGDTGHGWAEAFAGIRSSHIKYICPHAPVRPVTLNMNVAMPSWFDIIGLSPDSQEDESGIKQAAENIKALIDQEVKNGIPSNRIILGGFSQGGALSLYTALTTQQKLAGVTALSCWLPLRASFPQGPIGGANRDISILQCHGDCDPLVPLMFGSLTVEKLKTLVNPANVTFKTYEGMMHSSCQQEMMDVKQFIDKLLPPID
# Fam108B inh – mouse Fam108B serine hydrolase inhibitors, primary screen, counter-screen for RBBP9 inhibitor project, biochemical, fluorescence polarization | inhibition, % at 9.51 µM | 0.33% of 300,000 active | recombinant Fam108B, FP-Rh probe fluorescence polarization | AID 1947, 2009;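 active = inhibition above the screen mean inhibition plus 3 SD, computed separately per campaign, cut at about 18% in these data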;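 also: inhibitors lower polarization as less probe binds the enzyme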
# PREPL confirm – human PREPL enzyme inhibitors, confirmation, biochemical, fluorescence polarization; shares compounds with PREPL inh; recombinant PREPL, fluorescence polarization activity probe; inhibition, % at 5.96 µM; 67% of 2,000 active; AID 2803, 2010;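 also: 0% = protein with DMSO and 100% = wells lacking protein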
# * hit, by the source's call; . = not tested or not shown. This is a sample that favours compounds with a hit; in the whole collection about 1.9% have one here. Rule as the data show it, unless noted: active = inhibition above about 43%; inactive = the rest.
SMILES,GSTO1 inh,LYPLA2 counter,PME-1 inh,PREPL inh,LYPLA1 counter,Fam108B inh,PREPL confirm
C[C@H](CO)N1C[C@H](C)[C@@H](CN(C)C(=O)Nc2ccc(C(F)(F)F)cc2)Oc2ccc(NS(=O)(=O)c3ccccc3)cc2C1=O,.,.,.,45.6*,.,.,44.9*
COc1cccc(CN(C)C(=O)CSCC(=O)Nc2cccc(C)c2)c1OC,.,-3.1,0.5,3.4,0.1,.,.
Nc1c(C(=O)Nc2ccccc2F)sc2nc(-c3cccnc3)ccc12,-1.8,-8.8,11.1,22.1,-6.0,-8.4,.
COc1ccccc1C(=O)NCCC(=O)NCc1cccnc1,.,3.6,3.4,4.5,-3.0,.,.
CC(=O)c1ccc(OCCCC(=O)N(CCC2=CCCCC2)c2c(N)n(Cc3ccccc3)c(=O)[nH]c2=O)cc1,1.1,0.6,-1.9,4.7,0.3,-0.5,.
Cc1ccc(S(=O)(=O)Nc2ccc3c(c2)C(=O)N([C@H](C)CO)C[C@H](C)[C@@H](CN(C)C(=O)Nc2ccc(C(F)(F)F)cc2)O3)cc1,.,.,.,45.4*,.,.,39.5
C#CCOCCOCCOCCNc1nc(N2CCN(C(=O)CCCCCCCCCCNC(=O)Cn3cc(CCCCCN)nn3)CC2)nc(N2CCN(C(=O)CCCCCCCCCCNC(=O)Cn3cc(CCCCCN)nn3)CC2)n1,1.3,11.2,-1.2,63.6*,5.0,3.5,62.3*
Cc1c(C(O)CN2CCN(Cc3ccc4c(c3)OCO4)CC2)c2ccccc2n1C (stereo not given),9.6,13.9,4.1,36.5,5.7,3.4,.
N=c1c(C(=O)NCc2ccc(F)cc2)cc2c(=O)n3ccccc3nc2n1Cc1cccnc1,-3.4,1.6,0.4,44.5*,-2.3,-1.6,41.7
Nc1ccc2nc(-c3cccc(-c4nc5ccc(N)cc5[nH]4)n3)[nH]c2c1,-1.8,-31.3,-19.9,55.6*,-7.5,12.8,38.3
CCN(CC)CCNC(=O)c1cn(CC)c2ccc(S(=O)(=O)N(C)C3CCCCC3)cc2c1=O,-2.2,2.6,22.2,7.4,-2.1,-3.0,.
Nc1ccc2nc(CCCCCCCCc3nc4ccc(N)cc4[nH]3)[nH]c2c1,5.2,6.2,3.2,70.4*,-1.4,3.3,23.5
COc1ccc2cc(C(=O)C3CCCN(C(=O)C4=NN(C)C(=O)CC4)C3)ccc2c1 (stereo not given),2.8,8.3,-0.3,43.5*,2.8,3.4,31.6
O=C(COC(=O)c1ccc2c(c1)OCCO2)Nc1cccc(S(=O)(=O)N2CCOCC2)c1,-3.2,2.8,4.3,71.6*,3.8,-4.5,8.1
O/N=C(/CCc1ccccc1)c1ccc2c(c1)OCCO2,6.0,-0.6,-5.4,5.8,2.9,-0.6,.
Nc1[nH]n2c(=O)c3c(nc2c1N=Nc1ccccc1)CCCC3,14.4,-3.7,5.4,64.4*,5.4,1.2,60.2*
COCCCNC(=O)/C=C/c1ccc(Cl)cc1Cl,-5.9,-0.1,-5.5,4.3,-1.6,-0.2,.
O=C(c1ccc(-c2ccccc2Cl)o1)N1CCN(S(=O)(=O)c2cccs2)CC1,7.0,-6.6,6.8,1.0,-6.8,-5.8,.
Nc1[nH]n2c(=O)c3c(nc2c1N=Nc1ccc(Cl)cc1)CCCC3,-5.1,2.2,0.2,50.7*,1.3,17.3,67.9*
CC(C)N(Cc1cn(C)nc1-c1cccc(Cl)c1)Cc1nccn1C,-3.1,7.6,0.0,7.9,5.5,-1.1,.
COc1ccc2cc1Oc1ccc(cc1)C[C@H]1c3cc(c(OC)cc3CCN1C)Oc1c(OC)c(OC)cc3c1[C@H](C2)N(C)CC3,1.7,4.1,0.9,60.9*,-1.4,2.7,60.2*
COc1ccc(CN2CCN(C(=O)CC(C)C)CC2)cc1,6.3,4.0,3.8,-0.8,-0.1,-0.4,.
C#CCOCCOCCOCCNc1nc(N2CCN(C(=O)CCCCCCCCCCNC(=O)[C@H]([C@@H](C)CC)n3cc(CCCCN=C(N)N)nn3)CC2)nc(N2CCN(C(=O)CCCCCCCCCCNC(=O)[C@H](CCCCN)n3cc(C)nn3)CC2)n1,-1.2,24.3,-2.9,44.9*,-3.2,-6.2,54.7*
COc1ccc(CN2CCN(c3cc(C)nc4c5c(C)cc(C)nc5nn34)CC2)cc1F,3.2,0.0,0.8,46.2*,0.0,-0.2,34.2
O=C(Nc1ccccc1)N1CCCC1c1cccs1 (stereo not given),0.9,3.7,-1.7,6.8,2.1,3.0,.
SMILES,GSTO1 inh,LYPLA2 counter,PME-1 inh,PREPL inh,LYPLA1 counter,Fam108B inh,PREPL confirm
COCCOC(=O)c1c(NC(=O)COC(=O)c2ccc(C)o2)sc(C(N)=O)c1C,.,-0.9,4.5,2.0,-1.4,.,.
COc1ccc(-c2nc(-c3ccccn3)ncc2S(C)(=O)=O)cc1,-2.0,6.1,-1.1,-1.0,-1.3,-0.6,.
CC1CCC(NC(=O)C2(C)CCC(=O)N2Cc2cccnc2)CC1 (stereo not given),4.0,-1.2,-2.5,-6.4,-0.9,-2.0,.
O=C(c1cccc([N+](=O)[O-])c1)N1CCN(c2ccc(Cl)cc2)CC1,6.2,14.2,4.3,51.4*,2.7,3.2,38.9
CN(C)c1ccc(C(CNC(=O)c2ccccc2)c2c[nH]c3ccccc23)cc1 (stereo not given),-1.9,4.8,8.7,51.0*,-3.4,4.7,59.0*
CCN1CCN(c2ccc(NC(=O)c3cc(S(=O)(=O)N4CCCC4)ccc3Cl)cc2)CC1,.,-18.8,-18.8,18.4,-9.0,.,.
Cc1cc(=O)n2[nH]c(N)c(N=Nc3ccccc3)c2n1,8.1,6.9,-6.3,12.8,0.6,2.1,.
Cc1ccc(S(=O)(=O)N(C)CC(=O)NNC(=O)CCC(=O)c2ccc(F)cc2)cc1,.,.,.,8.7,.,.,.
